Measurements reported in PubChem BioAssay (NCI).
Compounds without any hit were thinned out: in the full panel of roughly 83,000, 20% have a hit.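 The endpoint reported here, percent growth, reads 100 for growth as untreated, 0 for no net growth and -100 for all cells dead.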 A number with no mark means an inactive call. Activity calls are given as the source filed them. The calls were made as follows: active = growth percent below 10; inactive = the rest.

These compounds were tested on MDA-MB-468 breast (assay: NCI-60 one-dose screen, 48 h (100 = growth as untreated, 0 = no growth, -100 = all killed)). Settings: 10 µM unless noted.
`COc1ccc(C2CC(c3ccc4ccccc4c3)=NN2c2nc(O)c(C3=c4cc(Cl)ccc4=NC3=O)s2)cc1` (stereo not drawn) was tested, and the growth was -73.9% (active). `N=S(c1ccccc1[N+](=O)[O-])c1ccccc1[N+](=O)[O-]` was tested, and the growth was 15.1%. For `Oc1c(CN2CCCC2)cc(COCc2ccccc2)c2cccnc12`, the growth was -15.4% (active). Compound `CN(C)CCCOc1ccc2c(c1)CN(C(=O)c1cc(C(=O)N3Cc4cccc(F)c4C3)ccc1O)C2` has a growth of 106%. Work on `CCOC(=O)/C(C#N)=C(\C)CCc1ccccc1` yielded a growth of 76.5%. `Cc1cc2c(-c3nc4ccccn4c3Nc3cccc4ccccc34)c(O)c(O)cc2c(O)c1-c1c(C)cc2c(-c3nc4ccccn4c3Nc3cccc4ccccc34)c(O)c(O)cc2c1O` showed a growth of 17.4%. For `Cc1ccc2c(c1)C(C)Cc1c(ncnc1-n1cnc3cc(C)ccc31)N2C` (stereo not drawn), the growth was 9.76% (active). In the case of `CC(C)(C)c1ccc(S(=O)(=O)N[C@H]2CC[C@H]3[C@@H]4CCc5cc(O)ccc5[C@H]4CC[C@]23C)cc1`, the growth is reported as 57.8%. `CCCOc1ccc2c(c1)CC[C@@H]1[C@@H]2CC[C@@]2(C)[C@H]1CC[C@]2(C)O` showed a growth of 59.8%. `CSc1nn2c(-c3cc4cc(Br)ccc4oc3=O)ccnc2c1C#N` was tested, and the growth was 109%. `CNC(=O)c1ccccc1Sc1ccc2c(/C=C/c3ccccn3)n[nH]c2c1` was tested, and the growth was 28%. For `N#Cc1ncc(Br)c(NC2CCCCCC2)n1`, the growth was 91.9%. `CN(C)c1ccc(/C=C2\Cc3c(F)ccc(Br)c3C2=O)cc1` was tested, and the growth was -29.4% (active). Work on `COc1ccc(CN2C(=O)/C(=C\C(=O)c3ccc(OCCN4CCCCC4)cc3)c3ccccc32)cc1` yielded a growth of 53.3%. `COc1ccc(-c2nnc(NC(=O)CN3CCN(c4cc5c(cc4F)c(=O)c(C(=O)O)cn5C4CC4)CC3)s2)cc1OC` showed a growth of 93%. `Nc1ccccc1SC(CC(=O)c1ccccc1)c1c(Cl)cccc1Cl` (stereo not drawn) showed a growth of 64.7%. In the case of `Cc1c(Cl)cc(Cl)c(N)c1Cl`, the growth is reported as 111%. `COc1ccc(Nc2nc(N)nc3c2CCN(Cc2ccc(OC)cc2OC)C3=O)cc1` was tested, and the growth was 95.6%. In the case of `COc1ccc(-c2nsc3c2NC(=O)CC3c2ccc(F)cc2)cc1` (stereo not drawn), the growth is reported as 1.54% (active). `CCN(CC)CC(O)CNc1c2ccc([N+](=O)[O-])cc2nc2cc(OC)c(OC)cc12` (stereo not drawn) was tested, and the growth was -44.5% (active). Work on `COc1ccc(C(=O)c2cc(OC)c(C)c(OC)c2)cc1OC(=O)CCl` yielded a growth of 38.3%. Compound `Nc1nc(Nc2ccccc2SSc2ccccc2Nc2nc(N)nc(C(Cl)(Cl)Cl)n2)nc(C(Cl)(Cl)Cl)n1` has a growth of 86.6%. Work on `Cn1cc(-c2nn3cc(-c4ccccc4)nc3s2)c2ccccc21` yielded a growth of 71.5%. `CC/C(=C(\CC)c1ccc(OCC[N+](C)(C)C)cc1)c1ccc(OC)cc1` was tested, and the growth was 2.58% (active). Work on `Nc1nc(N=Nc2ccc(O)cc2)cc(=O)[nH]1` yielded a growth of 91.5%. `CCOC(=O)c1c(C)oc2ncnc(N3CCN(C(=O)COc4ccc(SC)cc4)CC3)c12` gave a growth of 81.9%. `CCCCOC(=O)c1ccc(NC(=O)CCl)cc1` showed a growth of 50%. In the case of `COc1ccc(/C=C2/C(=O)Nc3cc(Cl)c(-c4csc(N)n4)cc32)cc1`, the growth is reported as 0.87% (active).
